Measured values as given in ChEMBL document CHEMBL1961873, “Compounds: GSK PKIS; Assays: Nanosyn kinase panel” (2012).

Assays:
[1] = biological target: Death-associated protein kinase 1 (Homo sapiens) (UniProt P53355); conditions: at 1 µM;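 also: each value is a mean inhibition figure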
[2] = biological target: T1, Serine/threonine-protein kinase DCLK2 (Homo sapiens) (UniProt Q8N568); conditions: at 0.1 µM
T1 sequence (whole entry): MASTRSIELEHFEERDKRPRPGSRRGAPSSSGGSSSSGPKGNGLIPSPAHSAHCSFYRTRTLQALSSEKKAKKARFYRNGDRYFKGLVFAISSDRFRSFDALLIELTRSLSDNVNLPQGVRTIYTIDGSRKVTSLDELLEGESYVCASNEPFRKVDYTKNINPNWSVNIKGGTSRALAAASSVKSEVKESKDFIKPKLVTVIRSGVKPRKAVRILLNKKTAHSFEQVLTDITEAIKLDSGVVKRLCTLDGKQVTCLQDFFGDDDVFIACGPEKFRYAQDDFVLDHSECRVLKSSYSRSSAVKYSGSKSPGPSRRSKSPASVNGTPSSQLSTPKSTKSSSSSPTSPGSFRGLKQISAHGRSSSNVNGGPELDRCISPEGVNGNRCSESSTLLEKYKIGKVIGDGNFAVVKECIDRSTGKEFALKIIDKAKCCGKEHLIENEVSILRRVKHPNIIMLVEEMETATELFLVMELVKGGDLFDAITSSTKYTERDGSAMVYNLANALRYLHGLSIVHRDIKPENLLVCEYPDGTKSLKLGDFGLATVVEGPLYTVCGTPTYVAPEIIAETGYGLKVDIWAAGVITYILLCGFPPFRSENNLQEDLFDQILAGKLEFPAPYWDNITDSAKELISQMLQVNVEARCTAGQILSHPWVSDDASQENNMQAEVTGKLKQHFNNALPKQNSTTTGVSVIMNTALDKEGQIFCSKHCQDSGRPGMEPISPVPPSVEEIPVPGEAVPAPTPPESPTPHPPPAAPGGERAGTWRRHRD

[3] = biological target: T1, Serine/threonine-protein kinase DCLK2 (Homo sapiens); conditions: at 1 µM
[4] = biological target: MAP kinase-activated protein kinase 2 (Homo sapiens) (UniProt P49137); conditions: at 0.1 µM
Sequence of MAP kinase-activated protein kinase 2 (Homo sapiens) (P49137 whole entry, looked up): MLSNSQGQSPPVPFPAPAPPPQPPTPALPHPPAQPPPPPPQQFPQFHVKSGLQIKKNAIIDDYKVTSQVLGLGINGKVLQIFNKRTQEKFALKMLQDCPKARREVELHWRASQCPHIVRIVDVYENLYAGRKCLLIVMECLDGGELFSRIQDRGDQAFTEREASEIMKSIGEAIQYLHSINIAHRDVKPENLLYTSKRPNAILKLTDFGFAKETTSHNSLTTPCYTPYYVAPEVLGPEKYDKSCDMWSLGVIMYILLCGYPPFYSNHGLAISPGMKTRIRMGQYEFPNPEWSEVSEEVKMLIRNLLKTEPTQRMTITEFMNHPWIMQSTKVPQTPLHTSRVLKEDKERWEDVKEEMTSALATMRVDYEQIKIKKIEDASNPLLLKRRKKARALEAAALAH

[5] = biological target: MAP kinase-activated protein kinase 2 (Homo sapiens) (UniProt P49137); conditions: at 1 µM
[6] = biological target: MAP kinase-activated protein kinase 3 (Homo sapiens) (UniProt Q16644); conditions: at 0.1 µM
Sequence of MAP kinase-activated protein kinase 3 (Homo sapiens) (Q16644 whole entry, looked up): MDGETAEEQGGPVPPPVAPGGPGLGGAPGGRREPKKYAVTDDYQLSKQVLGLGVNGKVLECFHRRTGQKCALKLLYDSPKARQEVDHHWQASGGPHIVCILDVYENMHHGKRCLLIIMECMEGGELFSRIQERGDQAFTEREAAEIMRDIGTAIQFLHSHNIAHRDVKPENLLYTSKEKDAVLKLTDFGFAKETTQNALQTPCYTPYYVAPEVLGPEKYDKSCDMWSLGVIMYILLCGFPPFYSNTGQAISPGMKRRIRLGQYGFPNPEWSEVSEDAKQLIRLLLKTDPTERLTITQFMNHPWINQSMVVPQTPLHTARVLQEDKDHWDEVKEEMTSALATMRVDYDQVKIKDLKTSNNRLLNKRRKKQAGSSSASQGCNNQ

[7] = biological target: MAP kinase-activated protein kinase 3 (Homo sapiens) (UniProt Q16644); conditions: at 1 µM
[8] = biological target: Serine/threonine-protein kinase MARK1 (Homo sapiens) (UniProt Q9P0L2); conditions: at 0.1 µM
Sequence of Serine/threonine-protein kinase MARK1 (Homo sapiens) (Q9P0L2 whole entry, looked up): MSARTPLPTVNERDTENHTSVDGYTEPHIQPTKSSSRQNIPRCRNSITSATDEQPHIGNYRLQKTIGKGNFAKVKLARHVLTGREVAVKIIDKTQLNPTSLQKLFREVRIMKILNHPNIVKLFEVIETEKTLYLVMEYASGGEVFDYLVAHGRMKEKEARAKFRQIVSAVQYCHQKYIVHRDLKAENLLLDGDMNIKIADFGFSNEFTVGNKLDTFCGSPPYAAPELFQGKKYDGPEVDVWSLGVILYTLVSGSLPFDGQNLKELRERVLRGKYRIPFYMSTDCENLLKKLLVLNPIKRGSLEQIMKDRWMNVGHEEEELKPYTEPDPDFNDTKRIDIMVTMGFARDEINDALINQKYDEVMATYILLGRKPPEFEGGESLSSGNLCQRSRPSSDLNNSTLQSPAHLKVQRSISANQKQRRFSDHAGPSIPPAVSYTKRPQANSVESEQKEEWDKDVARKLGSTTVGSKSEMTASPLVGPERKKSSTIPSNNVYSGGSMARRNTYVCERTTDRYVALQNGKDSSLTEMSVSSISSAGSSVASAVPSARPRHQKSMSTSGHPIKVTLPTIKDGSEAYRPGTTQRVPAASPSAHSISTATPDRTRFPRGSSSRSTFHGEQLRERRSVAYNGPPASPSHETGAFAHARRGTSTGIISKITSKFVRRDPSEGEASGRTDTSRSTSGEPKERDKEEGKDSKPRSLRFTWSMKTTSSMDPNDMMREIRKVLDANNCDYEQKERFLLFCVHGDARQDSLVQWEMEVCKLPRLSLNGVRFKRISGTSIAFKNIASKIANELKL

[9] = biological target: Serine/threonine-protein kinase MARK1 (Homo sapiens) (UniProt Q9P0L2); conditions: at 1 µM
[10] = biological target: MAP/microtubule affinity-regulating kinase 3 (Homo sapiens) (UniProt P27448); conditions: at 0.1 µM
Sequence of MAP/microtubule affinity-regulating kinase 3 (Homo sapiens) (P27448 whole entry, looked up): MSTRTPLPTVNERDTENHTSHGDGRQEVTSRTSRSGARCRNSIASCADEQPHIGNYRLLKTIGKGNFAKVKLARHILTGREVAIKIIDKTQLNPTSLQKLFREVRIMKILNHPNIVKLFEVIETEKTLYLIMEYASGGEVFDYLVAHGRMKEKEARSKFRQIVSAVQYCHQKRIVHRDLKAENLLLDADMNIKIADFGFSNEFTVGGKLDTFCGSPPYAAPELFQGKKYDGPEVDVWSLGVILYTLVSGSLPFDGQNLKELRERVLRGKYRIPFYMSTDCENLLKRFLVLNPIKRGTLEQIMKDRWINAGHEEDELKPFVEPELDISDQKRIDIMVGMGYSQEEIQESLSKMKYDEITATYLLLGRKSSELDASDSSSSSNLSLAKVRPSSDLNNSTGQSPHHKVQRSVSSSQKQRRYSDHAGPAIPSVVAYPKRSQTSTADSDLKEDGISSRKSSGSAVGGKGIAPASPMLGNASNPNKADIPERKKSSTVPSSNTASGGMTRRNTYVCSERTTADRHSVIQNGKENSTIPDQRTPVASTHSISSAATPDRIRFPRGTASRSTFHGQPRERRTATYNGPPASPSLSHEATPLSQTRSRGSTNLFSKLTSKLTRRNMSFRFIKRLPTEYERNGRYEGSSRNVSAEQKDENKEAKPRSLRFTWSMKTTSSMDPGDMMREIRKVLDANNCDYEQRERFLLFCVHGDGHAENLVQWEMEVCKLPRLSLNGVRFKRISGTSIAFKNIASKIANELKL

[11] = biological target: MAP/microtubule affinity-regulating kinase 3 (Homo sapiens) (UniProt P27448); conditions: at 1 µM
[12] = biological target: T2, MAP/microtubule affinity-regulating kinase 4 (Homo sapiens) (UniProt Q96L34); conditions: at 0.1 µM
T2 sequence (whole entry): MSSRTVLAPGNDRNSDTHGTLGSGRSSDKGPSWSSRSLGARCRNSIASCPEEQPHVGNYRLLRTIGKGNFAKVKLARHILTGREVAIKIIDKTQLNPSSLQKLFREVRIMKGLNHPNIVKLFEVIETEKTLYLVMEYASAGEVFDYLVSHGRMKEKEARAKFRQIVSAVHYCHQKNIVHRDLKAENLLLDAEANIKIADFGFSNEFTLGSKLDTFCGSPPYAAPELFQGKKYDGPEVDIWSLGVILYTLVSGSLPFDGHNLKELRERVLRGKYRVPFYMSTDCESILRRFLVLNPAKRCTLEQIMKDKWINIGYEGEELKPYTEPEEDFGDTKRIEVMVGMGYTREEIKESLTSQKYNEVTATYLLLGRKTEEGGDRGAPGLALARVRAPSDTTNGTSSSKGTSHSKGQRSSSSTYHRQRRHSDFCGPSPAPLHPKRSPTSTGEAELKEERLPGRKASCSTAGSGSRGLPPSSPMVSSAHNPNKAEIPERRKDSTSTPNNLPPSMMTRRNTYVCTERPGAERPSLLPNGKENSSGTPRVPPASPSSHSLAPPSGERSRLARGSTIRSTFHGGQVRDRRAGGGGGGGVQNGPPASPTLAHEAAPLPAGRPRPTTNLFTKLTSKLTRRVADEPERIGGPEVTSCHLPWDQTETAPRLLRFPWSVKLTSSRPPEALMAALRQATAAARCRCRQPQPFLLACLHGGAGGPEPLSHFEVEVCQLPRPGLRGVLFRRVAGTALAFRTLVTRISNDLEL

[13] = biological target: T2, MAP/microtubule affinity-regulating kinase 4 (Homo sapiens); conditions: at 1 µM
[14] = biological target: Maternal embryonic leucine zipper kinase (Homo sapiens) (UniProt Q14680); conditions: at 0.1 µM
Sequence of Maternal embryonic leucine zipper kinase (Homo sapiens) (Q14680 whole entry, looked up): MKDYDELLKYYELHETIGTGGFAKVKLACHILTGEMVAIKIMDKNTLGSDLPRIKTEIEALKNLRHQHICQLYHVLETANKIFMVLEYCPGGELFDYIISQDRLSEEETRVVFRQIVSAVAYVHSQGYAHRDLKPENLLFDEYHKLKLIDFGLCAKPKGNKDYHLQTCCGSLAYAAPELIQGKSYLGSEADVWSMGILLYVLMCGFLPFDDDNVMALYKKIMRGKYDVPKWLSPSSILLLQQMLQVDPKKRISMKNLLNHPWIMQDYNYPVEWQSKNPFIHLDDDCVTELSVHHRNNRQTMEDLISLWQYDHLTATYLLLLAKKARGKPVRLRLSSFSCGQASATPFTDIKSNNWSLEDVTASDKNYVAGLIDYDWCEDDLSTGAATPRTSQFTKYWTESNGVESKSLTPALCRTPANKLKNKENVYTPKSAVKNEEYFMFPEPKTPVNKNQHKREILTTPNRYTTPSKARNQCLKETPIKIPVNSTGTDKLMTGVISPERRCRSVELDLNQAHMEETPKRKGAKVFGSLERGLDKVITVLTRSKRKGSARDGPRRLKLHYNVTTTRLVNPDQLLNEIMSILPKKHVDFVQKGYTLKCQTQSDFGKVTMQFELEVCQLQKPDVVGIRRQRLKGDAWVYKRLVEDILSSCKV

[15] = biological target: Maternal embryonic leucine zipper kinase (Homo sapiens) (UniProt Q14680); conditions: at 1 µM
[16] = biological target: MAP kinase-interacting serine/threonine-protein kinase 1 (Homo sapiens) (UniProt Q9BUB5); conditions: at 0.1 µM
Sequence of MAP kinase-interacting serine/threonine-protein kinase 1 (Homo sapiens) (Q9BUB5 whole entry, looked up): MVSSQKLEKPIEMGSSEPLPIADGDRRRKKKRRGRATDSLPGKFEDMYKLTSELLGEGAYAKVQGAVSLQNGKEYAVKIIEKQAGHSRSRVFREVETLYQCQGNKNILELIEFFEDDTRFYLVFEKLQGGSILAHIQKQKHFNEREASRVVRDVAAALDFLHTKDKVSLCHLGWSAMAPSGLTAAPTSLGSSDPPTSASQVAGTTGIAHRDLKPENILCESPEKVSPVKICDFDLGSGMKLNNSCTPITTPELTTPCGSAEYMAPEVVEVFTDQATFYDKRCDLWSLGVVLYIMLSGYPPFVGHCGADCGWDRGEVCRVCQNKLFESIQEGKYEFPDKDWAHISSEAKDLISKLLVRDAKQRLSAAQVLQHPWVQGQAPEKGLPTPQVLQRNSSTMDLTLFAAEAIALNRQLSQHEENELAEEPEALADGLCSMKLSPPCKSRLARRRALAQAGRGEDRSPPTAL

[17] = biological target: MAP kinase-interacting serine/threonine-protein kinase 1 (Homo sapiens) (UniProt Q9BUB5); conditions: at 1 µM
[18] = biological target: MAP kinase-interacting serine/threonine-protein kinase 2 (Homo sapiens) (UniProt Q9HBH9); conditions: at 0.1 µM
[19] = biological target: MAP kinase-interacting serine/threonine-protein kinase 2 (Homo sapiens) (UniProt Q9HBH9); conditions: at 1 µM
[20] = biological target: Serine/threonine-protein kinase MARK2 (Homo sapiens) (UniProt Q7KZI7); conditions: at 0.1 µM;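 also: mean percent inhibition of PAR-1Balpha kinase activity, reported from the GSK PKIS screen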

Sequence of Death-associated protein kinase 1 (Homo sapiens) (P53355 whole entry, looked up): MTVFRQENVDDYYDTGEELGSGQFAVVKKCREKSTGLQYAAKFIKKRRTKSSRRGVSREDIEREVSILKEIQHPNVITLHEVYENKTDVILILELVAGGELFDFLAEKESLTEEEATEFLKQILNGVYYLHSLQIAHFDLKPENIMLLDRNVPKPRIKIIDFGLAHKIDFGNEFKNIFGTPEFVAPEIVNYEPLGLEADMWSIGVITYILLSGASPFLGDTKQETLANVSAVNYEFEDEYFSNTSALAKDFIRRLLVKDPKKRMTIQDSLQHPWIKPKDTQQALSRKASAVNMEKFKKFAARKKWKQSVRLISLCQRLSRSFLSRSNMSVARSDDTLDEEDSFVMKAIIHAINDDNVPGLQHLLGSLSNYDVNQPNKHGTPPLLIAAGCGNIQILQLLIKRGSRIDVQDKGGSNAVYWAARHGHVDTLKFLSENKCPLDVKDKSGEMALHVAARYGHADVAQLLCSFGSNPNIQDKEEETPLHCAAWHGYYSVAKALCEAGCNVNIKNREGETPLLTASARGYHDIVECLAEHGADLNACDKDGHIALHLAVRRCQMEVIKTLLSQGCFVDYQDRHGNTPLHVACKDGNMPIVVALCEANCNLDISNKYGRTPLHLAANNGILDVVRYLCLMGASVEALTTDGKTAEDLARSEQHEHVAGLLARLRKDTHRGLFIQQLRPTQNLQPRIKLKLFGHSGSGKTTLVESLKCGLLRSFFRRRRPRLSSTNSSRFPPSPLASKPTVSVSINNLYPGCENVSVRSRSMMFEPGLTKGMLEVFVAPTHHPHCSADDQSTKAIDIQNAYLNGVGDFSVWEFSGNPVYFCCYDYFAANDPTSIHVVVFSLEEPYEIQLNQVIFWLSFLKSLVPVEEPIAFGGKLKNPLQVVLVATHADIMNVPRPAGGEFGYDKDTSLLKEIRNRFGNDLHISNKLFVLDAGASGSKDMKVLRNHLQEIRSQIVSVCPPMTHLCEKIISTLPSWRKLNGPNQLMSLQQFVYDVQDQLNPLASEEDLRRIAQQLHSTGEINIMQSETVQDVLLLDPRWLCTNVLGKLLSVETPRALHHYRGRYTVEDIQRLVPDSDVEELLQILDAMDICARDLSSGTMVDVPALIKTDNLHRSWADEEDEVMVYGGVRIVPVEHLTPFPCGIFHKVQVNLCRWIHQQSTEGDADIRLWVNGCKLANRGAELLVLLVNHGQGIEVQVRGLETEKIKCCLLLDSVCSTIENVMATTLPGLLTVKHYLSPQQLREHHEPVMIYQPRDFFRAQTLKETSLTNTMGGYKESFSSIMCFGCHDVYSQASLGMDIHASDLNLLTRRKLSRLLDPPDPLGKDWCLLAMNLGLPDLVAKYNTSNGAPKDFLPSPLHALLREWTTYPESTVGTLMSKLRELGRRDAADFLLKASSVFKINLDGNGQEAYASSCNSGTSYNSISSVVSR

SMILES | inhibition [1] | inhibition [2] | inhibition [3] | inhibition [4] | inhibition [5] | inhibition [6] | inhibition [7] | inhibition [8] | inhibition [9] | inhibition [10] | inhibition [11] | inhibition [12] | inhibition [13] | inhibition [14] | inhibition [15] | inhibition [16] | inhibition [17] | inhibition [18] | inhibition [19] | inhibition [20]
COc1cc2ncn(-c3cc(OCc4cccs4)c(C(N)=O)s3)c2cc1OC | -2.56% | -9.99% | -0.46% | 0.78% | 1.78% | 1.75% | 2.97% | 2.63% | 15.8% | 3.86% | 20.3% | 2.12% | 9.4% | 2.35% | 4.91% | 3.56% | 14.7% | 3.17% | 13% | 1.68%
O=C1Nc2ccccc2/C1=C/Nc1ccc(-n2cncn2)cc1 | 7.29% | 1.71% | -2.02% | 2.96% | 2.54% | 3.98% | 3.15% | 5.86% | 25.4% | 3.28% | 36.4% | 3.35% | 17.9% | 6.89% | 25.8% | 7.6% | 14.8% | 2.4% | 8.07% | 1.47%
CS(=O)(=O)CCNCc1cc(-c2cc3c(Nc4ccc(OCc5cccc(F)c5)c(Cl)c4)ncnc3s2)cs1 | -0.04% | 0.09% | 1.12% | 2.75% | 3.42% | 3.37% | 4.64% | -0.03% | 3.02% | 0.84% | 3.64% | 1.63% | 1.6% | 5.46% | 10.5% | 2.78% | 7.91% | 1.16% | 7.96% | -0.51%
Nc1nccc(-c2c(-c3ccc(F)cc3)ncn2C2CCC(O)CC2)n1 (stereo not given) | -0.38% | -1.66% | 5.59% | -1.26% | -1.57% | 30% | 36.4% | -0.13% | 0.51% | -1.63% | 0.22% | 0.43% | 1.28% | -3.21% | 1.19% | 0.34% | 0.48% | 0.18% | 0.46% | 1.84%
CN(C)CCCNc1nccc(-c2c(-c3ccc(F)cc3)nn3cc(C(F)(F)F)ccc23)n1 | 0.77% | -2.25% | -1.62% | -0.13% | 0.05% | 8.23% | 22.7% | 3.37% | 1.8% | 3.54% | 3% | 1.09% | 2.72% | 1.14% | 2.95% | 1.94% | 8.83% | 0.89% | 6.51% | -0.22%
COc1ccc(-c2ccc3c(NC(=O)C4CC4)n[nH]c3n2)cc1 | 3.76% | -1.52% | 2.41% | 1.32% | 1.4% | 1.44% | 3.8% | 1.93% | 5.02% | 2.03% | 2.41% | 0% | -0.43% | -1.74% | -0.77% | 3.03% | 21.5% | 1.32% | 5.48% | 0.67%
Cc1ccc(NC(=O)c2ccoc2)cc1-c1ccc(C(=O)NCC2CC2)cc1 | 4.7% | -0.46% | -0.45% | 0.09% | -0.32% | 20% | 30.9% | 0.5% | 1.39% | 1.61% | 1.79% | 0.31% | 0.19% | 3.06% | -0.33% | 3.06% | 4.75% | -0.05% | 2.22% | -0.93%
C/C(Nc1ccc(S(N)(=O)=O)cc1)=C1/C(=O)Nc2ccccc21 | 1.66% | 4.83% | 2.32% | -0.92% | -0.57% | -0.79% | -0.11% | 4.3% | 32.8% | 2.37% | 19.8% | 4.34% | 28.2% | 2.57% | 41.9% | -1.24% | 3.04% | -1.74% | 3.41% | 2.01%
COc1cc2ncn(-c3cc(OCc4ccccc4C(F)(F)F)c(C(C)=O)s3)c2cc1OC | 1.98% | -1.1% | 1.3% | 1.03% | 0.77% | 3.07% | 2.6% | 4.34% | 2.61% | 0.67% | 3.71% | 3% | 2.91% | 3.94% | 1.83% | 3.58% | 5.46% | 1.92% | 4.93% | -0.07%
O=C(Nc1n[nH]c2nc(-c3ccco3)ccc12)C1CC1 | 8.47% | -5.65% | -0.3% | 3.08% | 2.89% | 7.07% | 7.18% | -0.31% | 0.25% | 3.27% | 1.53% | 0.31% | 0.56% | 2.23% | 2.05% | 1.89% | 9.62% | 0.06% | 4.01% | 0.19%
O=C1Nc2ccc(I)cc2C1=Cc1cc(Br)c(O)c(Br)c1 | -4.68% | 0.92% | 1.91% | 1.65% | 4.08% | 2.77% | 3.75% | 0.84% | 2.09% | -0.57% | 2.16% | 1.14% | 2.32% | 2.86% | 13.8% | 2.2% | 7.73% | 2.51% | 17.6% | -0.39%
COc1cc2ncn(-c3cc(OCCc4ccccc4)c(C(N)=O)s3)c2cc1OC | 1.51% | 0.43% | 0.05% | 0.61% | 1.03% | 2.1% | 4.28% | 3.11% | 3.45% | 3.88% | 1.74% | 0.87% | 0.86% | 3.07% | 1.31% | 2% | 6.3% | 0.86% | 12.8% | 1%
O=C(Nc1n[nH]c2nc(-c3ccc(O)cc3)c(Br)cc12)C1CC1 | 3.27% | 0.9% | 3.55% | 2.43% | 2.69% | 4.49% | 5.6% | 3.94% | 9.58% | 3.96% | 8.75% | 3.64% | 4.75% | 6.28% | 13.1% | 37.8% | 76.1% | 5.42% | 35.1% | -0.95%
COc1cccc(/C=N/Nc2ncnc3c2cnn3-c2cccc(OC)c2)c1 | -2.35% | -0.11% | 1.93% | 2.15% | 2.31% | 2.37% | 2.33% | 0.69% | 2.26% | -0.24% | 0.87% | 0.94% | 0.58% | 3.83% | 9.57% | 2.02% | 4.36% | -0.25% | 2.4% | -5.9%
